AmpC detergent = inhibitors of E. coli AmpC beta-lactamase with detergent | P00811 | AmpC hydrolysis of nitrocefin, absorbance 480 nm, 0.01% Triton | Potency, µM (top dose mostly 114 µM), actives largely listed as inhibitors | 0.041% of 370,000 active | AID 485294; further: nearly all actives have a fitted effect of over 25% in size
Target sequence (P00811 whole entry, looked up): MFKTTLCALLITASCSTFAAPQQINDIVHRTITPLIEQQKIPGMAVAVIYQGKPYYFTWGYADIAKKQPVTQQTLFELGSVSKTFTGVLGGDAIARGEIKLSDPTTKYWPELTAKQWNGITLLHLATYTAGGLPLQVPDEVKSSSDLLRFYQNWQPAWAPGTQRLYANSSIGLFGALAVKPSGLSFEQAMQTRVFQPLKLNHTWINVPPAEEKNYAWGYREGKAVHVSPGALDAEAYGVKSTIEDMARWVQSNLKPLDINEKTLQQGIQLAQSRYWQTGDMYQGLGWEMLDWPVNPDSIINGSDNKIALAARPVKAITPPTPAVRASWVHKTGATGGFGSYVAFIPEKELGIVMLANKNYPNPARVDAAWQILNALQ
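20 mM phosphate pH 7.0 + 0.01% (detergent screen) or 0.0001% Triton X-100; 5.3 nM AmpC reagent; cpd preinc 15 min RT; nitrocefin (800 uM stock) to start; A480 q20 s × 4 min; Activity was normalised to no-enzyme and no-compound control wells.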
Sm TGR inh = blocks Schistosoma mansoni thioredoxin glutathione reductase. 3% of 360,000 active. Potency, µM (titrated, usually from 114 µM), most hits filed as inhibitors. purified TGR, DTNB reduction, TNB absorbance 405 nm; further: nearly all actives have a fitted effect of over 60% in size
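Kinetic colorimetric format: TGR-catalysed, NADPH-driven DTNB reduction monitored via TNB absorbance. Enzyme dispensed at 20 nM; compound exposure 15 min at room temperature before reaction start.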
Giardia FBPA inh = Giardia lamblia aldolase inhibition; purified Giardia FBPA; A8B2U2; 0.71% of 290,000 active; Potency, µM (highest dose often 59.6 µM), usual class: inhibitors; further: nearly all actives have a fitted effect of over 55% in size
Target sequence (A8B2U2 whole entry, looked up): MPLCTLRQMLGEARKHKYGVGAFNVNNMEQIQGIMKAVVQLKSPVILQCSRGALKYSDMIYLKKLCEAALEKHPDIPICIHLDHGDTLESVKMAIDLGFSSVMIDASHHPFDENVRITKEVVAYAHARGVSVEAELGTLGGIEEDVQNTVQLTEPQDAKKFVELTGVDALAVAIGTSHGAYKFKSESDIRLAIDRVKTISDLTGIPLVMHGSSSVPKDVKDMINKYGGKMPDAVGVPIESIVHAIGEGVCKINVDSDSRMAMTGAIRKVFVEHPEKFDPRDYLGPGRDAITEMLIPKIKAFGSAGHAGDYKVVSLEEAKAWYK
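40 nM FBPA preincubated 10 min at RT with compound (up to 57.5 uM final), then substrate plus GAPDH/TPI/NAD/arsenate coupling and diaphorase/resazurin added. Fluorescence read after 20 min at RT, 525/598 nm.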
AmpC no deterg = inhibitors of E. coli AmpC beta-lactamase without detergent. 0.52% of 330,000 active. P00811. Potency, µM (highest dose often 57.1 µM), most hits filed as inhibitors. AmpC nitrocefin hydrolysis, absorbance 480 nm, 0.0001% Triton; further: nearly all actives have a fitted effect of over 20% in size
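AmpC (5.3 nM in the dispensed reagent) in 20 mM phosphate pH 7.0 with 0.01% (detergent screen) or 0.0001% Triton X-100 was preincubated with compounds for 15 min at room temperature. Nitrocefin was then added from an 800 uM solution, and hydrolysis was followed at 480 nm.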
Each line names hits and unclear results; the compound was inactive in the other large screens. Shown are actives, neighbours in structure and some others; about 3.6% of the full set was active somewhere. The call rests on the fitted dose curve; in most records, active means well fitted curve in the direction sought with a large enough effect; inconclusive means small, poorly fitted or top-dose-only effect, or another doubt; inactive means no such curve, though single readings can be large; an effect the other way counts as inactive or inconclusive.

O=C(Nc1cccc(S(=O)(=O)NCc2ccco2)c1)c1ccc(Cl)cc1	none (no result: AmpC detergent, Sm TGR inh, Giardia FBPA inh)
CCc1ccc(C2CC(=O)c3c([nH]c(C(=O)OC4CCCC4)c3C)C2)cc1 (configuration not stated)	none (no result: Giardia FBPA inh, AmpC no deterg)
COc1cc(NC(=O)c2ccc3c(c2)S(=O)(=O)N=C2CCCCCN23)cc(OC)c1	none (no result: Giardia FBPA inh)
O=C(NCCN1CCCCC1)c1cc(COc2c(F)cccc2F)on1	none
COc1ccc(C2=Nn3c(nnc3-c3ccccc3C)SC2)cc1OC	none (no result: AmpC detergent, Sm TGR inh, AmpC no deterg)
O=C(CN1CCN(c2ccc(F)cc2)CC1)c1ccc2c(c1)OCO2	Sm TGR inh 45µM
COc1ccccc1CNC(=O)COC(=O)c1cc(-c2ccco2)nc2ccccc12	Sm TGR inh 10µM
CN(C)C(=O)CN1CCN(C(=O)CCl)CC1	AmpC detergent inconclusive, Sm TGR inh 45µM
CCOC(=O)c1c(/N=C/c2ccc(O)cc2O)sc2c1CCC2	AmpC no deterg 10µM
Cc1cc(N2C(=O)C=CC2=O)c([N+](=O)[O-])cc1C	Sm TGR inh 0.71µM
Oc1c(Cl)cc(Cl)cc1/C=N/c1nccs1	Sm TGR inh 6.3µM, Giardia FBPA inh inconclusive
CC(C)C[C@@H](C(=O)O)N(Cc1cccc(CN([C@@H](CC(C)C)C(=O)O)S(C)(=O)=O)c1)S(C)(=O)=O	none
COc1cc2c(cc1/C=C/C(=O)O)OC(C)C2 (configuration not stated)	none
CCOC(=O)/C(C#N)=C\C1=C(N2CCOCC2)CC(C)(C)OC1	Sm TGR inh 32µM
CC(Oc1ccc(C(=O)c2ccc(F)cc2)cc1)C(=O)N1CCOCC1 (configuration not stated)	AmpC detergent inconclusive (no result: Giardia FBPA inh)
O=C(CCc1c[nH]c2ccccc12)N=Nc1c(O)[nH]c2ccccc12	AmpC no deterg 32µM
CC(C)=CCn1cnc2c1c(=O)n(C)c(=O)n2C	none (no result: AmpC detergent, Sm TGR inh, AmpC no deterg)
COC(=O)c1ccccc1NC(=S)NC(=O)c1ccccc1	AmpC detergent inconclusive, Sm TGR inh 11µM
CCN(C(=O)Cn1nc(Cc2ccncc2)c2ccccc2c1=O)c1cccc(Cl)c1	none (no result: Giardia FBPA inh, AmpC no deterg)
CS(=O)(=O)c1cc([N+](=O)[O-])c(Sc2nc3ccccc3[nH]2)c([N+](=O)[O-])c1	AmpC detergent inconclusive, Sm TGR inh 1.4µM, Giardia FBPA inh inconclusive, AmpC no deterg 22µM
COc1ccc(NC(=O)C2CC(=O)n3ncnc3N2)cc1 (configuration not stated)	none
COC(=O)CCc1c(COC(C)=O)[nH]c(C(=O)OCc2ccccc2)c1C	Sm TGR inh 3.55µM
CC(=O)c1ccc(S(=O)(=O)N2CCCC(N(C)CCc3ccccn3)C2)cc1 (configuration not stated)	Sm TGR inh 20µM (no result: Giardia FBPA inh)
CCOC(=O)[C@H]1[C@H]2COc3ccccc3[C@@H]2N2C(=O)CN(CC3CCCO3)C(=O)[C@@]12C (some centres not stated)	none (no result: AmpC detergent, Sm TGR inh, Giardia FBPA inh)
CN(C)C(CNC(=O)NC1CCCCC1)c1cccnc1 (configuration not stated)	Sm TGR inh 40µM
CCOC(=O)C1=C(C)NC(=O)CC1c1cc2c(cc1[N+](=O)[O-])OCO2 (configuration not stated)	Giardia FBPA inh 13µM
O=S(=O)(Nc1cccc(-c2ccc(N3CCCCCC3)nn2)c1)c1ccccc1F	none
O=C(OCn1ncc(Cl)c(Cl)c1=O)c1ccccc1Cl	AmpC detergent inconclusive, Sm TGR inh 7.1µM
O=C(CSc1nnc(-c2ccccc2F)o1)Nc1ccc(N2CCOCC2)cc1	none (no result: Giardia FBPA inh)
CCOC(=O)C(=CNc1ccc(-c2ccco2)c(Cl)c1)C(=O)OCC	Sm TGR inh 14µM
C=CCOc1cccc(C2C(C(=O)c3ccc(C)o3)=C(O)C(=O)N2Cc2ccncc2)c1 (configuration not stated)	Sm TGR inh inconclusive
CCOc1ccc(C2=Cc3cc(OC)c(OC)cc3C(=C(Cl)Cl)O2)cc1	Sm TGR inh 35.5µM
O=C(OCCN1CCOCC1)c1ccc(OCCN2CCOCC2)cc1	none
CCOC(=O)C1CCCN(C(=O)Cn2ncc3c([nH]c4ccc(C)cc43)c2=O)C1 (configuration not stated)	none
C=C1CCN(C(Cc2ccccc2)C(=O)OC)S(=O)(=O)c2ccc(F)cc21 (configuration not stated)	Sm TGR inh 22.4µM
C=CCNC(=O)CN1CCN(C(c2ccccc2)c2ccccc2)CC1	Giardia FBPA inh inconclusive
Cc1c(Cl)cccc1NC(=O)CNC(=O)CCS(=O)(=O)c1ccc(F)cc1	Sm TGR inh 45µM (no result: Giardia FBPA inh)
CCn1c(CNC(=O)Cc2ccc(OC)cc2)nnc1SCC(=O)c1ccccc1	AmpC detergent inconclusive, Sm TGR inh 32µM
Cc1ccc(N(C(=O)CCl)C(C(=O)NC2CCCCC2)c2cccnc2)cc1C (configuration not stated)	Sm TGR inh 14µM
Cn1c(CNC(=O)CSc2n[nH]c(-c3ccccc3Cl)n2)nc2ccccc21	none (no result: Giardia FBPA inh, AmpC no deterg)
CC(Nc1oc(-c2ccccc2)nc1-c1ccc(C(F)(F)F)cc1)c1ccccc1 (configuration not stated)	none (no result: AmpC detergent, Sm TGR inh, AmpC no deterg)
O=C(NCC1CCCO1)c1cc2nc(-c3ccco3)cc(C(F)(F)Cl)n2n1 (configuration not stated)	AmpC detergent inconclusive, Sm TGR inh 45µM
COc1cccc(C2CC(=O)C3=C(C2)Nc2ccccc2N(C(=O)CCC(=O)O)C3c2ccc(F)cc2)c1 (configuration not stated)	Giardia FBPA inh inconclusive
Cc1c(N2C(=O)/C(=C/C3CC=CCC3)SC2=S)c(=O)n(-c2ccccc2)n1C (configuration not stated)	Sm TGR inh 7.9µM, Giardia FBPA inh inconclusive
COCCC(C(=O)Oc1c(C(C)(C)C)cc(C)cc1C(C)(C)C)c1ccccc1 (configuration not stated)	none (no result: Giardia FBPA inh)
Cc1c(C(=O)O)c(O)cc2c1C(=O)c1c(O)c([C@H]3O[C@H](CO)[C@@H](O)[C@H](O)[C@H]3O)c(O)c(O)c1C2=O	Giardia FBPA inh 18µM (no result: AmpC detergent, Sm TGR inh, AmpC no deterg)
CCCC(O)(CCN1CCOCC1)c1ccc(Cl)cc1 (configuration not stated)	AmpC detergent inconclusive, Sm TGR inh 20µM
CC(C)c1ccccc1NC(=O)COC(=O)c1c2c(nc3ccccc13)CCN(Cc1ccccc1)C2	AmpC no deterg 3.55µM
COc1ccccc1N1CCN(C(=O)N2CCOCC2)CC1	none
O=C(N/N=C/c1ccc(N2CCCCC2)o1)c1ccccc1	Sm TGR inh 7.94µM
Cc1cc2c(c(=O)o1)C(c1ccc([N+](=O)[O-])o1)C(C#N)=C(N)O2 (configuration not stated)	Sm TGR inh 14.1µM, Giardia FBPA inh inconclusive
O=[N+]([O-])c1ccc(P(=O)(Cc2ccccc2)c2ccccc2O)cc1 (configuration not stated)	none
C=CCn1c(SCC(C)=O)nc2scc(-c3ccco3)c2c1=O	Sm TGR inh 2.82µM
CCCCN(C)CCCNC(=O)C1CCN(c2nc3ccc(CC)cc3s2)CC1	none (no result: Giardia FBPA inh, AmpC no deterg)
O=c1c(O)c(-c2ccc(O)c(O)c2)oc2ccccc12	none (no result: AmpC detergent, Sm TGR inh, AmpC no deterg)
CCCOC(=O)Cn1cnc2scc(-c3ccc(OC)cc3)c2c1=O	none
COc1cccc(-c2nc(CS(=O)(=O)CC(=O)Nc3ccccc3C)c(C)o2)c1	none

High-throughput results deposited in PubChem BioAssay by National Center for Advancing Translational Sciences (NCATS).
